Results from PMC10726135, “HNF4α isoforms regulate the circadian balance between carbohydrate and lipid metabolism in the liver”.
Whole data set: some 18,000 sequences, median “log2 normalized intensity” near 0.36, cut for the highest 2% near 7.3. This is one part of a sample in which the highest values are shown more often than they occur.

Target: T1, HNF4alpha8 (COS-7 nuclear extract) (Homo sapiens, UniProt P41235-5 1-452)
T1 sequence: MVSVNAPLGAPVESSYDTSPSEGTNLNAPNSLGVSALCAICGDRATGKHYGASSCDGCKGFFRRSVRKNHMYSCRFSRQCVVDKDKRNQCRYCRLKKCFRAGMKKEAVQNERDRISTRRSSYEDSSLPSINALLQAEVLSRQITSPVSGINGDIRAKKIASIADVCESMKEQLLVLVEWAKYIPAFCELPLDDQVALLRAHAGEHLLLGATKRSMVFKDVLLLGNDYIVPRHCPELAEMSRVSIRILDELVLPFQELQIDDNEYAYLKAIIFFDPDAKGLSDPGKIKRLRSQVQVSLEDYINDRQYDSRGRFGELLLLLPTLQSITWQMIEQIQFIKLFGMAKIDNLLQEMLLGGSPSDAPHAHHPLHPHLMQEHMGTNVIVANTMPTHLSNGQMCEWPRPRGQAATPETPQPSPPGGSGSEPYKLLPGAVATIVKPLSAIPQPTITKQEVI
Assay: protein-binding microarray; COS-7 nuclear extract on double-stranded Agilent 4x180k PBM; binding buffer, salt, pH and temperature not given in the material; high values mean tight binding
Conditions: chain copies: 2; label: 3' end of strand 1 on the slide; dsDNA, one strand shown
Summary of the method: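 Binding signal was defined as the normalized, background-corrected gProcessedSignal reported by Agilent software. It came from nuclear extracts of COS-7 cells transiently transfected with a human HNF4α isoform expression vector, applied to a custom Agilent SurePrint G3 4x180k array. That array held ~44,000 test sequences in quadruplicate as double-stranded ~60-nt oligonucleotides, and bound HNF4α was imaged at 2-µm resolution on an Agilent G2565CA scanner.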

Row | Sequence | binding signal
1 | AGAATGACCAGGAGTTTGGGATCAGACACGGCCTAGGGAGATTAGAGTATCGGTCGA | 0.332 log2 normalized intensity
2 | TGACAAGCAAACACAAACTATGACCTTTGAGCCTAGGGAGATTAGAGTATCGGTCGA | 9.22 log2 normalized intensity
3 | TGTGTCAAAGGTCACTTAGTCCCTAAGTCTGCCTAGGGAGATTAGAGTATCGGTCGA | 5.26 log2 normalized intensity
4 | TAGACATAGGTTATAAACTTGTTTGGGATTGCCTAGGGAGATTAGAGTATCGGTCGA | 0.308 log2 normalized intensity
5 | AATGTTTGTAGGGACTTTGACCCCTAAAACGCCTAGGGAGATTAGAGTATCGGTCGA | 9.59 log2 normalized intensity
6 | TGATTATTTGTGAAGGCATTATTGGTGAAAGCCTAGGGAGATTAGAGTATCGGTCGA | 0.974 log2 normalized intensity
7 | GTGAACTTTGCCCTCTCTTTCTGGAACCTAGCCTAGGGAGATTAGAGTATCGGTCGA | 5.67 log2 normalized intensity
8 | TCAGTTTGGCTCTTATGTCCCTCCTGACCTGCCTAGGGAGATTAGAGTATCGGTCGA | 3.83 log2 normalized intensity
9 | CCTAGCCCCACCAAACTGACAGGTTAGACTGCCTAGGGAGATTAGAGTATCGGTCGA | 2.33 log2 normalized intensity
10 | CTCTCCAAGCCAGAAAGATGTTTGCCCCAAGCCTAGGGAGATTAGAGTATCGGTCGA | 2.94 log2 normalized intensity
11 | ATGTTAGGCTGGAAAACTGGGCTGTTATTTGCCTAGGGAGATTAGAGTATCGGTCGA | 0.577 log2 normalized intensity
12 | TGACCTGGTACTATGACCTTTCACCTTTTAGCCTAGGGAGATTAGAGTATCGGTCGA | 7.78 log2 normalized intensity
13 | ATCCACCCATCCAAAGGTCAGCAATCTCAAGCCTAGGGAGATTAGAGTATCGGTCGA | 3.45 log2 normalized intensity
14 | GGAATGACCTTTGATATTTGTGCCTAGTGGGCCTAGGGAGATTAGAGTATCGGTCGA | 5.39 log2 normalized intensity
15 | ACCCTCTCTGGATGCAGGTCGCCGGGAAAAGCCTAGGGAGATTAGAGTATCGGTCGA | 0.74 log2 normalized intensity
16 | TCTCGCTGCTTCGGCCTTTGACCTCGTGATGCCTAGGGAGATTAGAGTATCGGTCGA | 7.09 log2 normalized intensity
17 | TCAATGGCCCCAGTGCACGTGCATGAGGCCGCCTAGGGAGATTAGAGTATCGGTCGA | -0.475 log2 normalized intensity
18 | CAAGGGTCAGTTCATTAAAAAAAAAAAAAAGCCTAGGGAGATTAGAGTATCGGTCGA | 0.208 log2 normalized intensity
19 | ATAATTCAGTTTCATTGCACTTTGCCCTCTGCCTAGGGAGATTAGAGTATCGGTCGA | 9.39 log2 normalized intensity
20 | ATTGGCCCTTTGACCTTTAATCAAGGGCTGGCCTAGGGAGATTAGAGTATCGGTCGA | 5.91 log2 normalized intensity
21 | AGTGACCCTGTCTCTCAGTCTCTGTGGGAGGCCTAGGGAGATTAGAGTATCGGTCGA | 1.23 log2 normalized intensity

Row | Sequence | binding signal
22 | TTTTTGAGATGGAATCTTGCCCTGTCGCCCGCCTAGGGAGATTAGAGTATCGGTCGA | 3.19 log2 normalized intensity
23 | ATCCTGCAGTTCCTGATCTTTGACCTGGAGGCCTAGGGAGATTAGAGTATCGGTCGA | 6.23 log2 normalized intensity
24 | ACGACCTTTGGACTTGAATTATCCTTATGGGCCTAGGGAGATTAGAGTATCGGTCGA | 6.99 log2 normalized intensity
25 | ACCCCTGAATAGGTCTTGGAATGTGACGGCGCCTAGGGAGATTAGAGTATCGGTCGA | 1.5 log2 normalized intensity
26 | ACTTTGCCTTTTGGCTAAAGTCCAAATTCCGCCTAGGGAGATTAGAGTATCGGTCGA | 6.01 log2 normalized intensity
27 | ATATCTGCCTCAGTAGTAGTGAAAAATGAAGCCTAGGGAGATTAGAGTATCGGTCGA | 0.637 log2 normalized intensity
28 | TGTGGTAATAAGTTGGTGGACGCTGGGGAAGCCTAGGGAGATTAGAGTATCGGTCGA | 0.488 log2 normalized intensity
29 | GTAATGACATGCAGTATGGGGACTTTGGACGCCTAGGGAGATTAGAGTATCGGTCGA | 7.1 log2 normalized intensity
30 | GAATTCTTGACTTTGGACTTTCAAAAGTTAGCCTAGGGAGATTAGAGTATCGGTCGA | 5.14 log2 normalized intensity
31 | TTGTTTAGGTACAAAGTCCATTGGAAGCCAGCCTAGGGAGATTAGAGTATCGGTCGA | 6.42 log2 normalized intensity
32 | ACCTCTCTGATGCCATGATAAGCAGTGTGGGCCTAGGGAGATTAGAGTATCGGTCGA | 0.716 log2 normalized intensity
33 | AGGCAGTCTGTTGACCTTTGGCCAAGGGCAGCCTAGGGAGATTAGAGTATCGGTCGA | 8.19 log2 normalized intensity
34 | CACTGGGGTCATGGAGCTGGAGGGCAAAGGGCCTAGGGAGATTAGAGTATCGGTCGA | 4.08 log2 normalized intensity
35 | CCTTGGATCTCCTGCACCTGAACTTTGCTCGCCTAGGGAGATTAGAGTATCGGTCGA | 6.94 log2 normalized intensity
36 | CCCACCCCCACGCCCCCCAGCGGAAGTCCAGCCTAGGGAGATTAGAGTATCGGTCGA | 6.82 log2 normalized intensity
37 | TTATGTACTTAGTGTTTTATGTGTATTTACGCCTAGGGAGATTAGAGTATCGGTCGA | 2.09 log2 normalized intensity
38 | AGGCTGGGGCCCCATCGACCTTTGCTCCCGGCCTAGGGAGATTAGAGTATCGGTCGA | 10.5 log2 normalized intensity
39 | CTCTTAGTATTACCATGTCCTGTGATTAAGGCCTAGGGAGATTAGAGTATCGGTCGA | 1.16 log2 normalized intensity
40 | TATAGTTTATCTACCTTTGTACCTTTAGTAGCCTAGGGAGATTAGAGTATCGGTCGA | 4.65 log2 normalized intensity
41 | TTGGACTTTGACCTCCAAAATTATAAGTCAGCCTAGGGAGATTAGAGTATCGGTCGA | 8.58 log2 normalized intensity
42 | GAGGAGTGAGAACAGACAAAATTAAGTGATGCCTAGGGAGATTAGAGTATCGGTCGA | -0.842 log2 normalized intensity

Row | Sequence | binding signal
43 | CTCATGTGGTCCTAAGACTGACCTTTGATCGCCTAGGGAGATTAGAGTATCGGTCGA | 10.6 log2 normalized intensity
44 | CACAAATTGGAGAGCATCTTGGACTTGGGAGCCTAGGGAGATTAGAGTATCGGTCGA | 3.16 log2 normalized intensity
45 | TCTAAGACATAACACAGGTGACCTTTGCTCGCCTAGGGAGATTAGAGTATCGGTCGA | 8.96 log2 normalized intensity
46 | GTTTCTCAAGTGATCGAAGGTCAACTTATCGCCTAGGGAGATTAGAGTATCGGTCGA | 4.63 log2 normalized intensity
47 | CCTGAAGGGTGTTGTGGAATGTGCTTGGACGCCTAGGGAGATTAGAGTATCGGTCGA | 2.16 log2 normalized intensity
48 | CTCCAACTGCTCCTCTTCAACTGATTCTTGGCCTAGGGAGATTAGAGTATCGGTCGA | -0.845 log2 normalized intensity
49 | AGGTGAATGTACAAAGGTCAACGGCACAAGGCCTAGGGAGATTAGAGTATCGGTCGA | 5.02 log2 normalized intensity
50 | CTGTCACACTTGCCCTTTGCCCTCACTGGTGCCTAGGGAGATTAGAGTATCGGTCGA | 7.78 log2 normalized intensity
51 | AATGTCTGGAAGTTCTTCCTTAAGTCTAACGCCTAGGGAGATTAGAGTATCGGTCGA | 0.865 log2 normalized intensity
52 | TTATCATGTGGTATTAACATGTAAATATGAGCCTAGGGAGATTAGAGTATCGGTCGA | 1.36 log2 normalized intensity
53 | GAAGGAGCACCAATGACCTTTGACCCTTCTGCCTAGGGAGATTAGAGTATCGGTCGA | 11.2 log2 normalized intensity
54 | ACACAAACTATGACCTTTGAAACTTACATTGCCTAGGGAGATTAGAGTATCGGTCGA | 6.68 log2 normalized intensity
55 | TAAGCTACTGAAAATGACCTTTGTTCCCTGGCCTAGGGAGATTAGAGTATCGGTCGA | 9.03 log2 normalized intensity
56 | GTGCTCCCTCCCCCTGCATGAACCTTTGCTGCCTAGGGAGATTAGAGTATCGGTCGA | 3.72 log2 normalized intensity
57 | ATACAGAATCAATGCCTGATTCCAAAGTCCGCCTAGGGAGATTAGAGTATCGGTCGA | 6.36 log2 normalized intensity
58 | GACCAGTCTGCCTGACTCCAGAGTCCAAACGCCTAGGGAGATTAGAGTATCGGTCGA | 4.23 log2 normalized intensity
59 | TCACCTGCTCATTGACCCTTAGGCCAAGGCGCCTAGGGAGATTAGAGTATCGGTCGA | 3.1 log2 normalized intensity
60 | ATATCCCTGAGAGGCCAGTTTGACCTTTGCGCCTAGGGAGATTAGAGTATCGGTCGA | 8.82 log2 normalized intensity
61 | CATCTTTGAAGAGCACAGGGTCAGCAGATCGCCTAGGGAGATTAGAGTATCGGTCGA | 1.59 log2 normalized intensity
